# Screening results: PubChem, National Center for Advancing Translational Sciences (NCATS)
# IL1B secr inh: qHTS for Inhibitors of Inflammasome Signaling: IL-1-beta AlphaLISA Primary Screen; THP-1 LPS/ATP IL-1B secretion, AlphaLISA, 16 h; hits give low values; activity change, % at 57.5 µM; 4.7% of 360,000 active; AID 743279, 2014; in the data active means activity change below about -50%; inconclusive means mostly about -30% to -49%
#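 THP-1 cells pretreated 1 hr with compounds (up to 57.5 uM final), then stimulated with LPS (250 ng/mL final) plus ATP (1.25 mM final); secreted IL-1B measured by AlphaLISA after 16 hr, decreased signal indicating inhibition.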
# TDP1 cell CPT: qHTS for Inhibitors of human tyrosyl-DNA phosphodiesterase 1 (TDP1): qHTS in cells in presence of CPT. chicken DT40 Tdp1-/-;hTDP1 cells + 20 nM CPT, ATP luminescence, 48 h. Potency, µM (titrated, usually from 46.2 µM), for the others: at the highest dose activity change, negative = growth inhibition, hits mostly inhibitors. 12% of 420,000 active; further: potency means the concentration at half of the fitted maximal effect; nearly all actives have a fitted effect of over 55% in size
#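 Chicken DT40 Tdp1-/- cells complemented with human TDP1, 400 cells/well, exposed to compounds plus 20 nM camptothecin for at least 48 h at 37 C; viability read as ATP content by CellTiter-Glo luminescence.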
# HT1080 IDH1KD tx: qHTS for induction of synthetic lethality in tumor cells producing 2HG: qHTS for the HT-1080-IDH1KD cell line; 2% of 360,000 active; HT-1080 IDH1 knockdown viability, ATP luminescence, 48 h; Potency, µM (highest dose often 46.1 µM), for the others: at the highest dose activity, negative = toxicity, actives largely listed as cytotoxic; AID 686971, 2013;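 further: potency means the concentration at half of the fitted maximal effect; 0% = DMSO wells and -100% = cell-free medium wells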
#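 Viability of IDH1-knockdown HT-1080 fibrosarcoma cells was assessed by CellTiter-Glo after 48 h at 37 °C with titrated compound; concentration-effect curves were classified by fit quality and response size.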
# TDP1 cell noCPT: qHTS for Inhibitors of human tyrosyl-DNA phosphodiesterase 1 (TDP1): qHTS in cells in absence of CPT. AID 686978, 2013. Potency, µM (series often up to 46.2 µM), inactives show at the highest dose activity change, negative = growth inhibition, actives largely listed as inhibitors. 15% of 420,000 active. DT40 Tdp1-/- hTDP1 cells, no CPT, ATP luminescence, 48 h; further: potency means the concentration at half of the fitted maximal effect; nearly all actives have a fitted effect of over 55% in size
#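 Stably hTDP1-transfected Tdp1-null chicken DT40 cells were treated with library compounds minus camptothecin and grown for at least 48 hr at 37 °C, after which cellular ATP was quantified by luminescence.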
# ELG1 DNA repair: qHTS screen for small molecules that inhibit ELG1-dependent DNA repair in human embryonic kidney (HEK293T) cells expressing luciferase-tagged ELG1; 2.3% of 330,000 active; Potency, µM (series often up to 46.1 µM), without a hit: top-dose activity change, negative = inhibition, most hits filed as inhibitors; HEK293T ELG1-luciferase reporter, luminescence, 16 h; DNA damage induced by 5-fluorouridine; further: potency means the concentration at half of the fitted maximal effect; nearly all actives have a fitted effect of over 55% in size
#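 In this reporter screen, reduction of luminescence relative to DMSO vehicle indicated activity. Compounds and 5-fluorouridine were added together to 2,000 cells per well, incubated for 16 hr at 37 °C, then developed with ONE-Glo.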
# HT1080-NT tox: qHTS for induction of synthetic lethality in tumor cells producing 2HG: qHTS for the HT-1080-NT fibrosarcoma cell line. HT-1080-NT fibrosarcoma viability, CellTiter-Glo ATP luminescence, 48 h. Potency, µM (highest dose often 46.1 µM), for inactives: at the top dose activity, negative = less viability, most hits filed as cytotoxic. 1.6% of 360,000 active;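 further: NT is the 2HG producing partner of a matched IDH1 knockdown line; potency means the concentration at half of the fitted maximal effect; 0% = DMSO-treated cells and -100% = media-only wells without cells; nearly all actives have a fitted effect of over 55% in size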
#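 HT-1080-NT fibrosarcoma cells (2HG-overproducing), 750 cells/well in RPMI with 5% FBS, dosed after 2 h and incubated 48 h at 37C. CellTiter-Glo luminescence normalized to DMSO and no-cell wells; concentration-response curves fitted and classed.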
# The depositor's hits bear a star; i = inactive; ? = inconclusive; · = no result shown; [ ] = another dose, or the depositor's remark. An excerpt weighted towards active compounds, which were near 19% of everything screened. Unless noted, the call rests on the fitted dose curve; in most records, active means well fitted curve in the direction sought with a large enough effect; inconclusive means small, poorly fitted or top-dose-only effect, or another doubt; inactive means no such curve, though single readings can be large; an effect the other way counts as inactive or inconclusive. Unless noted, on the % scale 0 is the no-effect control and ±100 the full control effect.
SMILES,IL1B secr inh,TDP1 cell CPT,HT1080 IDH1KD tx,TDP1 cell noCPT,ELG1 DNA repair,HT1080-NT tox
C=CCNC(=S)NNc1nc(Nc2ccccc2)nc(N2CCCCC2)n1,-63*,15µM*,4%,8.2µM*,2%,-13%
Cc1ccc(-n2c(=S)[nH]c3sc4c(c3c2=O)CCc2ccccc2-4)cc1,36,-38%,21%,-23%,-1%,17%
CC(=O)NC(C)(c1ccccc1)c1nc(-c2cccc(C(F)(F)F)c2)cs1 (stereo not drawn),-26,?,0%,15µM*,·,?
Cc1ccc2[nH]c(=O)c(CN(Cc3cccs3)C(=S)NCC3CCCO3)cc2c1 (stereo not drawn),-10,?,-7%,13µM*,-23%,1%
COc1ccc(CNC(=O)COc2ccc(F)cc2)cc1,25,6%,6%,11%,8%,11%
CN(CCO)S(=O)(=O)c1ccc2c(c1)C(=NN)c1cc(S(=O)(=O)N(C)CCO)ccc1-2,0,-25%,-8%,?,-5%,-3%
COCC(=O)N1C[C@H](C)[C@H](OC)CN(C)C(=O)c2cc(NC(=O)Nc3cccc(F)c3)ccc2OC[C@@H]1C,-29,12µM*,-7%,10µM*,·,0%
CN(CC(=O)Nc1ccccc1Sc1ccccc1)Cc1nc2ccccc2c(=O)[nH]1,-18,?,?,18µM*,?,-21%
COc1ccc([C@H]2/C=C\CN(S(C)(=O)=O)[C@@H](C)C(=O)N2Cc2ccc(F)cc2)cc1,25,-29%,-10%,-11%,·,-4%
CC(=O)c1sc2c(c1C)c(=O)n(-c1ccc(Cl)cc1)c(=O)n2Cc1cc(=O)n2cc(Cl)ccc2n1,·,-4%,·,-6%,·,·
CCOC(=O)N1CCN(S(=O)(=O)c2ccc(OCC(=O)OC)c(Cl)c2)CC1,-91*,0%,10%,-4%,23%,-3%
Cc1ccc(-n2c(C)cc(/C=N/NC(=O)c3ccncc3)c2C)cc1C,-10,?,-7%,?,-9%,-18%
COCCNC(=O)C1(C)CCCN(Cc2csc3ccccc23)C1 (stereo not drawn),0,?,3%,?,·,-4%
CC(=O)Nc1cc(-c2cccc(C(=O)NCCN(C)C)c2)cn2c(-c3cccc(C(F)(F)F)c3)cnc12,0,?,21µM*,?,·,18µM*
O=C(NNC(=O)c1ccncc1)Nc1cc(Cl)ccc1Cl,18,9%,-1%,-13%,·,-2%
CC(C)N1C(=O)S/C(=C/c2ccc(Sc3nc4ccccc4[nH]3)o2)C1=O,-79*,15µM*,?,10µM*,?,-4%
CC(=O)c1cccc(NC(=O)N2CCCC2C(=O)NCc2ccc3c(c2)OCO3)c1 (stereo not drawn),4,7%,5%,8%,?,8%
COc1ccc(S(=O)(=O)N2CC(=O)Nc3ccccc32)cc1C,9,0%,-1%,12%,4%,4%
